Test results: PubChem BioAssay AID651949 (Broad Institute, 2012)
Measured potencies and affinities stand elsewhere. Activity calls are given as the source filed them.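 Rule for the calls: active = compounds lowering cell ATP signal whose fitted half-maximal concentration is at most twice the top tested dose; inconclusive = flat curve with 30 to 70% signal loss, or poor fit; inactive = the rest.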

Assay: HEK293T cell cytotoxicity, dose response, cytotoxicity control, CellTiter-Glo luminescence, dry powder, set 6 (AID 651949)
Conditions: HEK293T viability, CellTiter-Glo ATP luminescence, 48 h; series mostly up to 26 µM

| Structure (SMILES) | outcome |
| --- | --- |
| c1ccc(-c2nnc(SCc3cscn3)o2)cc1 | inactive |
| FC(F)(F)c1ccc(CSc2nnc(-c3ccccc3)o2)cc1 | inactive |
| CS(=O)(=O)c1cccc(CSc2nnc(-c3ccccc3)o2)c1 | inactive |
| CCSc1nnc(-c2ccccc2)o1 | inactive |
| CS(=O)(=O)c1ccc(-c2nnc(SCc3ccccc3)o2)cc1 | inactive |
| c1ccc(-c2nnc(SCC3CC3)o2)cc1 | inactive |
| Fc1cccc(-c2nnc(SCc3ccccn3)o2)c1 | inactive |
| FC(F)(F)c1cccc(-c2nnc(SCc3ccccc3)o2)c1 | inactive |
| Cc1ccc(-c2nnc(SCc3ccccn3)o2)cc1 | inactive |
| c1ccc(CSc2nnc(-c3ccncc3)o2)cc1 | inactive |
| c1ccc(Cn2cc(CSc3nnc(C4CCC4)o3)nn2)cc1 | inactive |
| FC(F)(F)c1ccccc1-c1nnc(SCc2ccccc2)o1 | inactive |
| COc1ccc(-c2nnc(SCc3ccccc3)o2)cc1 | inactive |
| Fc1ccc(-c2nnc(SCc3ccccn3)o2)cc1 | inactive |
| c1ccc(-c2nnc(SC3CCCCC3)o2)cc1 | inactive |
| c1ccc(CSc2nnc(-c3ccco3)o2)cc1 | inactive |
| Cc1cccc(-c2nnc(SCc3ccccc3)o2)c1 | inactive |
| Fc1cccc(-c2nnc(SCc3ccccc3)o2)c1 | inactive |
